Reference: PubChem BioAssay (Tox21)
Records with an inconclusive call do not appear. A number with no mark means an inactive call. Calls of active or inactive are those of the source. The call rests on the fitted dose curve; in most records, active means well fitted curve in the direction sought with a large enough effect in the repeat runs; inconclusive means weak or mixed curves; inactive means no such curve, though single readings can be large; an effect the other way counts as inactive or inconclusive.

System: not listed separately
Test: qHTS assay to identify aromatase inhibitors - cell viability counter screen (AID 743084);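 further: cells stimulated with testosterone during compound exposure; nearly all actives have a fitted effect of over 55% in size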; further: potency means the concentration at half of the fitted maximal effect
Details: MCF-7 aro ERE viability, CellTiter-Fluor, 24 h; series mostly up to 70.3 µM; activity change, negative = cytotoxicity: at the top concentration
On the % scale 0 is the no-effect control and ±100 the full control effect.

Row | Compound | Potency | activity change, negative = cytotoxicity
1 | Cn1c(N)nc2c3cccnc3ccc21 | 29.1 µM (active) | –
2 | Cl/C=C/CCl | – | 1.74% [at 95 µM]
3 | C=CCc1cc(OC)c2c(c1)OCO2 | – | -18.3% [at 95 µM]
4 | COc1ccc(C=O)cc1O | – | -1.05% [at 95 µM]
5 | Cc1ccc2c(c1)C1CN(C)CCC1N2 (stereo not drawn) | – | 8.27%
6 | Oc1ccc2c3c1O[C@H]1[C@@H](O)C=C[C@H]4[C@@H](C2)NCC[C@@]341 | – | -2.58% [at 95 µM]
7 | CCOC(=O)C(SP(=S)(OC)OC)c1ccccc1 (stereo not drawn) | – | -11.5%
8 | CC(C)[C@]12CC(=O)[C@H](C)[C@H]1C2 | – | -10.3%
9 | O=c1[nH]oc2c1CCNC2 | – | 0.311%

Molecular target: Aryl hydrocarbon receptor (Homo sapiens) (UniProt P35869)
Sequence (P35869 whole entry, looked up): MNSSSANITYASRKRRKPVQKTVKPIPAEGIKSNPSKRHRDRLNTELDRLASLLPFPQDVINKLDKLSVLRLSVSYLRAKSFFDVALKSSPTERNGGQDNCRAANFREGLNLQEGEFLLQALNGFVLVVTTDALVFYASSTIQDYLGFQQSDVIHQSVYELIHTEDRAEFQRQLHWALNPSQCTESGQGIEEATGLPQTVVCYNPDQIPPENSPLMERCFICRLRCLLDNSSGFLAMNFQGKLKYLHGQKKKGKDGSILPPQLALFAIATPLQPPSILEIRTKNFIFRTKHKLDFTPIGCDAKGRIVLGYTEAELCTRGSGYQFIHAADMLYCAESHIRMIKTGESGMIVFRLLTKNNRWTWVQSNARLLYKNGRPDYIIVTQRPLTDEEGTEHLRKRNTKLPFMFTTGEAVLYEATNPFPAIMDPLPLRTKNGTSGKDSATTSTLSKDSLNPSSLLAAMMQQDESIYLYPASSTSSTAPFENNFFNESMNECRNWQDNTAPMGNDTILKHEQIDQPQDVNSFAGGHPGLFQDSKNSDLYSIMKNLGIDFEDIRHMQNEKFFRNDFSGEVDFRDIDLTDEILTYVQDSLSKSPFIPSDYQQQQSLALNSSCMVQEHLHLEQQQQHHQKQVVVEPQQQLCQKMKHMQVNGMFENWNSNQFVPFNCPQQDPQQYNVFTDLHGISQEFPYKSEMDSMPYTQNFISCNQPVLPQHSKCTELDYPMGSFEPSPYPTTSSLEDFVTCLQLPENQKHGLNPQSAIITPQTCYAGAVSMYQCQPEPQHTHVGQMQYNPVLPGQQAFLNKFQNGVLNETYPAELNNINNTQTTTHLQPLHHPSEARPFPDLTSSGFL
Test: qHTS assay to identify small molecule that activate the aryl hydrocarbon receptor (AhR) signaling pathway (AID 743085); further: nearly all actives have a fitted effect of over 15% in size; further: potency means the concentration at half of the fitted maximal effect;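 on activation: HG2L7.5c1 human HepG2 liver cells with stably integrated DRE-driven firefly reporter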
Details: HepG2 AhR-luc (HG2L7.5c1), luciferase, 24 h; series mostly up to 70.3 µM; activation: at the top concentration
Summary of the method: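 A multiplexed format paired cell viability (CellTiter-Fluor fluorescence) with AhR-dependent luciferase output (ONE-Glo luminescence) in the same wells of HepG2 DRE-luc cells after 24 h compound exposure at 37C.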

Row | Compound | activation | Potency
10 | CC(C)[N+](C)(CCC(C(N)=O)(c1ccccc1)c1ccccc1)C(C)C | -1.46% [at 32.5 µM] | –
11 | c1cncc([C@@H]2CCCCN2)c1 | 4.13% | –
12 | CCOC(=O)CCl | -0.179% | –
13 | Cc1ccc2cc(C)ccc2c1 | 1.03% | –
14 | N#CC(Br)(Br)C(N)=O | -0.372% | –
15 | C#CC(C)(C)O | 3.19% [at 95 µM] | –
16 | CCN[C@H](C)Cc1cccc(C(F)(F)F)c1 | -3.85% | –
17 | CCOc1cc(OP(=S)(OC)OC)nc(CC)n1 | 1.62% | –
18 | Brc1c(Br)c(Br)c(Br)c(Br)c1Br | -0.623% [at 8.47 µM] | –
19 | CCN(CCO)CCn1c(Cc2ccccc2)nc2c1c(=O)n(C)c(=O)n2C | 2.24% | –
20 | Cc1cc(OC(=O)N(C)C)nn1C(=O)N(C)C | -1.1% | –
21 | O=C(Cl)OCc1ccccc1 | 2.65% [at 95 µM] | –
22 | ClC1=C(Cl)C2(Cl)C(CBr)CC1(Cl)C2(Cl)Cl (stereo not drawn) | – | inactive
23 | O=C(CCl)NCO | -0.284% | –
24 | CC[C@H](O)C(C[C@H](C)N(C)C)(c1ccccc1)c1ccccc1 | -2.69% [at 95 µM] | –
25 | Cn1c(N)nc2c3cccnc3ccc21 | – | 4.61 µM (active)
26 | Cc1ccc2c(c1)C1CN(C)CCC1N2 (stereo not drawn) | 2.17% | –
27 | Oc1ccc2c3c1O[C@H]1[C@@H](O)C=C[C@H]4[C@@H](C2)NCC[C@@]341 | -0.699% [at 95 µM] | –
28 | CC(C)[C@]12CC(=O)[C@H](C)[C@H]1C2 | 3.16% | –

System: not listed separately
Test: qHTS assay to identify small molecule that activate the aryl hydrocarbon receptor (AhR) signaling pathway - cell viability counter screen (AID 743086);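 further: HepG2 liver cells carrying the AhR DRE luciferase reporter; nearly all actives have a fitted effect of over 45% in size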
Details: HepG2-AhR-luc viability, CellTiter-Fluor, 24 h; series mostly up to 70.3 µM; viability change, negative = cytotoxic: at the top concentration
Summary of the method: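 Cytotoxicity counter screen: CellTiter-Fluor signal (30 min, 37 C) in 4000 HepG2 cells/well carrying the DRE-luciferase reporter, following 24 h compound exposure at 37 C.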

Row | Compound | viability change, negative = cytotoxic | Potency
29 | COC(=O)[C@@H](N)CCCN/C(N)=N/[N+](=O)[O-] | 5.95% | –
30 | CCNc1nc(Cl)nc(NC(C)(C)C)n1 | -15.1% | –
31 | CC(C)[N+](C)(CCC(C(N)=O)(c1ccccc1)c1ccccc1)C(C)C | -2.75% [at 32.5 µM] | –
32 | CCOC(=O)N(C)N=O | 6.06% | –
33 | c1cncc([C@@H]2CCCCN2)c1 | 1.59% | –
34 | CCOC(=O)CCl | -1.09% | –
35 | NCCOS(=O)(=O)O | -6.78% | –
36 | Cc1ccc(-c2nc3ccc(C)cn3c2CC(=O)N(C)C)cc1 | 6.71% | –
37 | C[C@H](N)C(=O)c1ccccc1 | – | inactive
38 | C=CCN1CC[C@]23CCCC[C@H]2[C@H]1Cc1ccc(O)cc13 | -1.62% | –
39 | N#CC(Br)(Br)C(N)=O | -12.9% | –
40 | COc1cccc(C=O)c1 | 12.9% | –
41 | C#CC(C)(C)O | 3.37% [at 95 µM] | –
42 | CCOc1cc(OP(=S)(OC)OC)nc(CC)n1 | 5.26% | –
43 | Brc1c(Br)c(Br)c(Br)c(Br)c1Br | 2.59% [at 8.47 µM] | –
44 | Cc1cc(OC(=O)N(C)C)nn1C(=O)N(C)C | 0.405% | –
45 | O=C(Cl)OCc1ccccc1 | 10.4% [at 95 µM] | –
46 | ClC1=C(Cl)C2(Cl)C(CBr)CC1(Cl)C2(Cl)Cl (stereo not drawn) | – | inactive
47 | CN(C)CCN(C)C | 3.58% | –
48 | O=C(CCl)NCO | -1.68% | –
49 | CCCOC(=O)Cc1ccc(OCC(=O)N(CC)CC)c(OC)c1 | 26.7% | –
50 | O=CCCl | 13.2% | –
51 | Cl/C=C/CCl | 8.84% [at 95 µM] | –
52 | C=CCc1cc(OC)c2c(c1)OCO2 | -9.93% [at 95 µM] | –
53 | COc1ccc(C=O)cc1O | -2.68% [at 95 µM] | –
54 | Cc1ccc2c(c1)C1CN(C)CCC1N2 (stereo not drawn) | -1.82% | –
55 | Oc1ccc2c3c1O[C@H]1[C@@H](O)C=C[C@H]4[C@@H](C2)NCC[C@@]341 | 14.5% [at 95 µM] | –
56 | CCOC(=O)C(SP(=S)(OC)OC)c1ccccc1 (stereo not drawn) | 4.54% | –
57 | CC(C)[C@]12CC(=O)[C@H](C)[C@H]1C2 | -0.155% | –
58 | O=c1[nH]oc2c1CCNC2 | 0.796% | –
